Compound activity (PubChem)
Compounds with a hit are over-represented: about 12% of the library has one in this group of screens.
SARS PLP yeast = inhibitors of SARS-CoV papain-like protease in yeast | Potency, µM (highest dose often 32.9 µM), for inactives: at the top dose activity, positive = growth rescue, usual class: activators | hit rate 0.19% among 330,000 | AID 485353 | S. cerevisiae expressing SARS-CoV PLpro, growth rescue; calls by dose curve; note: 0% is about no effect; nearly all actives have a fitted effect of over 55% in size
Pf growth 48h = P. falciparum growth inhibition at 48 hours (one generation); P. falciparum luciferase growth in erythrocytes, 48 h; Potency, µM (highest dose often 28.7 µM), for inactives: at the top dose activity change, negative = inhibition, most hits filed as inhibitors; hit rate 5.9% among 310,000; note: % is set by controls: 0 for no effect and ±100 for the full control effect
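A one-generation exposure of luciferase-tagged malaria parasites in RPMI 1640/Albumax erythrocyte culture, 37 C and 5% CO2. Inhibition is inferred from decreased luminescence after adding detection reagent.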
HCV inhibitor = blocks hepatitis C virus | Potency, µM (highest dose often 41.8 µM), inactives show top-dose activity change, negative = inhibition, hits mostly inhibitors | Huh7.5.1 HCVcc-Cre infection, luciferase reporter, 44 h | AID 651820 | hit rate 3.4% among 340,000; note: % is set by controls: 0 for no effect and ±100 for the full control effect
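Seed cells (1,000/well) for 4 h; treat with compound and infect with HCVcc-Cre, moi about 0.5. Incubate 44 h, then detect luciferase activity.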
Pf growth 96h = P. falciparum growth inhibition at 96 hour, primary screen for plastid delayed-death inhibitors | hit rate 6.9% among 320,000 | AID 504834 | P. falciparum luciferase reporter growth, 96 h | Potency, µM (doses to about 28.7 µM), without a hit: top-dose activity change, negative = inhibition, usual class: inhibitors; note: % is set by controls: 0 for no effect and ±100 for the full control effect
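Plates of compound plus infected erythrocytes (2% hematocrit, 0.05% parasitemia final) incubate 96 hours, 37 C, 5% CO2. Detection reagent added; reduced luminescence from the parasites' luciferase reporter flags inhibition.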
AMA1 RON2 block = AMA1-RON2 (P. falciparum) interaction inhibition; AlphaScreen AMA1-biotinylated RON2 peptide binding; Potency, µM (highest dose often 58.2 µM), for the others: at the highest dose activity change, negative = inhibition, usual class: inhibitors; hit rate 0.2% among 360,000;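 note: 0% = vehicle wells and -100% = peptide control; nearly all actives have a fitted effect of over 45% in size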
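AMA1 (3D7) with his tag at 25 nM final met compounds first, then biotinylated RON2 peptide at 25 nM; detection used donor plus acceptor beads, 10 µg/mL apiece, read by AlphaScreen after 30 min at room temperature.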
NS1 function inh = influenza NS1 inhibition. hit rate 0.4% among 270,000. AID 2326. Potency, µM (series often up to 46.1 µM), for the others: at the top dose activity, positive = more growth; calls by dose curve; note: actives are rising curves; nearly all actives have a fitted effect of over 50% in size
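Compounds were scored for reversing the slow growth caused by influenza A NS1 in S. cerevisiae, measured by optical density at 600 nm. Assay medium contained 2% galactose at pH 6.0; NS1-free yeast of the same strain were the positive control.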
HCV confirm = HCV inhibition, cherry-pick confirmation; shares compounds with HCV inhibitor; HCVcc-Cre infectious virus cell assay, luciferase, inhibition; Potency, µM (doses to about 41.8 µM), for inactives: top-dose activity, negative = inhibition, most hits filed as inhibitors; hit rate 78% among 640; note: nearly all actives have a fitted effect of over 80% in size
HCV host tox = host cell cytotoxicity counter-screen for HCV inhibitors. HCV host cell line cytotoxicity counterscreen. hit rate 22% among 640. shares compounds with HCV inhibitor. Potency, µM (top dose mostly 41.8 µM), for the others: top-dose activity change, negative = cytotoxicity, actives largely listed as inhibitors. AID 720576;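 note: 44 h compound exposure; % is set by controls: 0 for no effect and ±100 for the full control effect; nearly all actives have a fitted effect of over 55% in size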
* hit, by the source's call; ? = inconclusive; / = no result shown; [ ] = remark or other dose. Unless noted, calls come from the whole dose curve; as a rule, active = well fitted curve in the direction sought with a large enough effect; inconclusive = small, poorly fitted or top-dose-only effect, or another doubt; inactive = no such curve, though single readings can be large; an effect the other way counts as inactive or inconclusive. Potency is the fitted concentration of half-maximal effect.

SMILES	SARS PLP yeast	Pf growth 48h	HCV inhibitor	Pf growth 96h	AMA1 RON2 block	NS1 function inh	HCV confirm	HCV host tox
COc1ccc(S(=O)(=O)n2ccc(-c3ccc(OCCN(C)c4ccccn4)cc3)n2)cc1	-6%	4.7µM*	6.3µM*	10µM*	-15%	21%	7µM*	?
Cc1cc2[nH]c3c(c[n+](C)c4ccccc34)c2cc1C	-3%	0.47µM*	5µM*	?	-8%	-33%	16µM*	?
Cc1cccc(COc2ccc(/C=N/NC(=O)c3nnn(-c4nonc4N)c3COc3ccc(F)cc3)cc2)c1	0%	7%	?	-1%	-10%	-7%	/	/
CNC(=S)Nc1ccc(N2CCN(c3ccc(C(F)(F)F)cn3)CC2)nc1	-1%	?	2.5µM*	6%	1%	0%	5µM*	?
COc1ccc(CCN2C(=O)c3cccc4cccc(c34)C2=O)cc1OC	1%	4%	0%	?	7%	4%	/	/
COc1ccc(OCC(=O)Nc2ccccc2C(=O)Nc2ccc(C(=O)O)cc2)cc1	-2%	17%	10%	0%	0%	-11%	/	/
O=[N+]([O-])c1ccc(S(=O)(=O)CC(CN2CCCCC2)N2CCCCC2)cc1 (stereo unspecified)	0%	19%[5.75 µM]	4.5µM*	14%[5.75 µM]	-1%	/	11µM*	20µM*
C=C1[C@@H]2CC[C@H](C2)C1(C)C	/	1%	/	-3%	/	/	/	/
COc1ccc(C(=O)CSc2nc(-c3ccccn3)nc(C)c2Cl)cc1	5%	?	4.5µM*	?	6%	-39%	22µM*	4.4µM*
Cc1ccccc1Cn1nnc2c1C(=O)c1ccccc1C2=O	/	/	?	/	-4%	/	/	/
Cc1nc2ccccc2n1Cc1ccc(Br)cc1	/	/	2.5µM*	/	-11%	/	2µM*	2µM*
CCOC(=O)c1cc2c(=O)n3ccccc3nc2n(CCCOC)c1=NC(=O)C(C)(C)C	2%	3%	?	1%	13%	-5%	?	-15%
CCOc1ncccc1C(=O)Nc1ccc(Cl)c(S(=O)(=O)N2CCCC2)c1	0%	?	?	?	22%	/	/	/
Cc1ccccc1C(=O)Nc1ccccc1-c1nnn(CC(=O)Nc2ccc3c(c2)OCCO3)n1	4%	?	5µM*	91%	8%	0%	?	-11%
Cc1nc(=O)c(-c2ccccc2)c(C)n1-c1ccccc1	2%	2%	0%	8%	-7%	17%	/	/
O=C(COc1ccc(/C=N/NC(=O)c2cc3ccccc3o2)cc1Cl)Nc1ccccc1	-3%	10µM*	5.6µM*	7.4µM*	3%	7%	7µM*	7µM*
CCN1CCN(c2cc(C)c3cc(NC(=O)c4cc(OC)cc(OC)c4)ccc3n2)CC1	1%	?	2.2µM*	?	9%	-3%	25µM*	22µM*
CSc1ccc(NC(=O)Nc2cccn(Cc3ccccc3F)c2=O)cc1	0%	2%	3.5µM*	13%	-11%	0%	8.9µM*	-74%
CC(=O)Nc1ccc(-c2csc(N/N=C(/C)c3ccccc3)n2)cc1	1%	?	1.3µM*	?	50%	16%	6.3µM*	-22%
COc1cc(-c2nnc(COC(=O)c3ccc(C)o3)o2)cc(OC)c1OC	-1%	0%	-9%	11%	-3%	/	/	/
S=C(NCc1ccccc1)Nc1cccc2cnccc12	-4%	21%	2µM*	7%	-2%	13%	7µM*	10µM*
CCc1nnc(NC(=O)c2ccc(OC)cc2OC)s1	0%	144%	8.9µM*	2%	-3%	-47%	-19%	-32%
CCC(C)c1ccccc1N1CC(C(=O)NCCCn2nc(C)cc2C)CC1=O (stereo unspecified)	0%	17%	0%	2%	-13%	/	/	/
O=C(NC(Nc1nc2ccc([N+](=O)[O-])cc2s1)(C(F)(F)F)C(F)(F)F)c1cccnc1	-24%	7.4µM*	4.5µM*	?	4%	0%	2.5µM*	7µM*
COc1ccc(N2C(=O)CSC23C(=O)N2CCCc4cccc3c42)cc1 (stereo unspecified)	-2%	-24%	-10%	-9%[5.75 µM]	-7%	-26%	/	/
SMILES	SARS PLP yeast	Pf growth 48h	HCV inhibitor	Pf growth 96h	AMA1 RON2 block	NS1 function inh	HCV confirm	HCV host tox
Cc1ccccc1OCCCC(=O)Nc1ccc(S(=O)(=O)Nc2onc(C)c2C)cc1	0%	-2%	2%	22%	-5%	-34%	/	/
C[C@@H]1C(=O)O[C@H](C)[C@H]1C[C@@H](O)[C@](C)(O)C1CC[C@@]2(O)C3=CC(=O)[C@@H]4C[C@@H](O)[C@@H](O)C[C@]4(C)C3CC[C@]12C (stereo partly specified)	2%	/	-2%	/	13%	/	/	/
COc1ccc(N2CCN(C(=O)c3ccc4c(c3)CCN4S(=O)(=O)c3ccccc3)CC2)cc1	2%	2%	?	3%	?	0%	/	/
O=S(=O)(/C(=C\c1ccc(C(F)(F)F)cc1)c1nc2ccccc2[nH]1)c1ccccc1	/	/	1.4µM*	/	-9%	/	7.9µM*	-97%
COc1cc2[nH]c(=O)n(CCC(=O)NCCCN3CCN(c4ccccc4F)CC3)c(=O)c2cc1OC	3%	?	-6%	?	2%	/	/	/
O=C(CSc1n[nH]c(-c2ccccc2)n1)c1ccccc1	-21%	22%	-8%	68%	26%	-18%	/	/
O=C(Nc1ccc(F)cc1F)N1CCCN(c2ccc(C(F)(F)F)cn2)CC1	-5%	2%	5µM*	7%	23%	8%	5.6µM*	7.9µM*
CCCCCCCCCCCCCCCCCCCCCC(=O)Nc1ccn([C@@H]2O[C@H](CO)[C@@H](O)[C@@H]2O)c(=O)n1	/	6%	/	-10%	/	/	/	/
O=C(/C=C\c1ccc2c(c1)OCO2)Nc1c2c(nn1-c1ccc(Cl)cc1)CSC2	-21%	?	?	10µM*	0%	12%	13µM*	13%
CN(C)S(=O)(=O)c1cccc(NC(=O)C2Cc3ccccc3CN2C(=O)c2ccco2)c1 (stereo unspecified)	4%	?	-23%	?	-25%	6%	/	/
COCCn1c(SCC(=O)Nc2ccc(C(N)=O)cc2)nc2c([nH]c3ccccc32)c1=O	-2%	21%	-2%	1%	0%	1%	/	/
Cc1ccc(S(=O)(=O)N2CCN(CC(=O)NC3CCCc4ccccc43)CC2)c(C)c1 (stereo unspecified)	-21%	-29%	?	/	-14%	-2%	/	/
